# Experimental data as given in ChEMBL document CHEMBL3988442, “University of Dundee, Small-Polar-MMV Screening Library” (2021).
# Hit rate of the full screen: of about 48,000 compounds, about 13,000 (27%) showed an effect of 50% or more. Some of the results follow.
# Test system: Wolbachia pipientis
# Assay: Anti-Wolbachia Cell-Based Screen
# Assay type: functional
# Set-up: scale not given: in the data most compounds retested in dose-response had high values
# Conditions: 5 µM
row,Compound,Percent Effect [%]
1,O=C(NCc1cn2cccnc2n1)C1CC(=O)N(Cc2cccnc2)C1 (stereo not given),-8.48
2,O=C(Nc1cccs1)N1CC(c2nc(C3CC3)no2)C1,10.74
3,Cc1ccc2nc(C3CCCN3Cc3nnc(C)s3)[nH]c2c1 (stereo not given),-155.9
4,Cc1cn2c(=O)c(-c3ccnc(N[C@@H](C)CO)n3)cnc2s1,99.21
5,Cc1ccccc1C(CC(=O)NCC(N)=O)c1ccccc1 (stereo not given),-4.865
6,CN(C)CCNc1c(-c2ccccc2)c(=O)c1=O,102.6
7,Cc1ccc(C(=O)NCCS(=O)(=O)Cc2ccccc2)c(C)c1,5.407
8,N#Cc1cccc(C(=O)Nc2ccc([C@@H](O)[C@H]3COCC(=O)N3)cc2)c1,-8.801
9,CCOc1cc(/C=C/c2ncc(C(=O)NC)s2)ccc1OC,34.03
10,O=C1CC[C@@H](C(=O)N2CCc3[nH]nc(COc4cccc(Cl)c4)c3C2)N1,3.497
11,CCc1nc2n(n1)CC(NCc1noc(-c3ccc(C)cc3)n1)CC2 (stereo not given),89.35
12,CNC(=O)N1CCc2nc(C(=O)Nc3cccnc3)sc2CC1,-5.762
13,CC(c1cccnc1)N(C)C(=O)NCCOc1ccc(C#N)cc1 (stereo not given),102.9
14,Cc1c(-c2nc(-c3cccc(CN4CCOCC4)c3)no2)cnn1C,-3.312
15,CCc1[nH]c2c(CNC(=O)C3CCC(=O)NC3)cc(C)cc2c1C (stereo not given),-3.367
16,CC[C@@]1(O)CCN(c2ncc(Cl)cc2C(F)(F)F)C[C@H]1O,-3.293
17,CC(NCC1CCN(CCO)CC1)c1cccc(Cl)c1 (stereo not given),-3.921
18,N#Cc1ccccc1CN1C[C@@H]2CC[C@H](C1)N(Cc1cscn1)C2=O,-11.1
19,Cc1ccoc1C(=O)N1CCCC2(CCCN2S(C)(=O)=O)C1 (stereo not given),-9.811
20,CCN(C)c1ccc(CNS(=O)(=O)C2CCOCC2)cc1F,3.098
21,Cc1nnc(C[C@@H]2COC[C@H]3CN(C(=O)c4ccco4)C[C@@H]23)o1,-16.71
22,COc1cc(C(=O)N2CCCC(n3cncn3)C2)ccc1C (stereo not given),123.7
23,CCc1ncc2c(n1)CN(Cc1nc(-c3ccco3)oc1C)CC2,106.4
24,COCC1CN(Cc2cc(C)on2)Cc2cn(C)nc21 (stereo not given),6.327
25,CCc1csc(CNC(=O)C(CC)n2cccn2)n1 (stereo not given),-1.307

row,Compound,Percent Effect [%]
1,CN1CCOC[C@H]1c1nc(-c2ccncc2)c[nH]1,-4.576
2,CCc1n[nH]c(C2CN(C(=O)c3ccc4c(c3)CCCC4)CCO2)n1 (stereo not given),128.9
3,COc1c(CNCc2ccc(C(=O)NC3CC3)cc2)c(C)nn1C.Cl,-2.896
4,Cc1n[nH]c(C)c1Sc1ccccc1NC(=O)N1CCCC(C(N)=O)C1 (stereo not given),-0.33
5,CN(C)C(=O)CN1CCCc2c(F)cc(Br)cc21,1.685
6,CCOCCN1CCN(CC(=O)N2CCCC2)CC1C (stereo not given),-3.155
7,CN(C)CCCNC(=O)c1ccccc1NC(=O)c1ccccc1Cl,105.1
8,O=C(O)C(F)(F)F.O=C(c1cnccn1)N1CCN2C[C@H](OCc3ccccc3)C[C@H]2C1,0.9926
9,Cn1cnnc1CNC(=O)Nc1cc(C(F)(F)F)c[nH]c1=O,-11.16
10,CN(C)C(=O)COCC1C[C@@H]2OCCN(Cc3ccco3)[C@H]2C1 (stereo not given in full),-1.169
11,CCc1nc2n(n1)CC(NCc1nc3ccccc3nc1C)CC2 (stereo not given),-12.92
12,CCC(NC(=O)c1ccco1)c1nc(C(F)(F)F)cs1 (stereo not given),-6.981
13,Cc1oncc1NS(=O)(=O)c1c[nH]c2ncccc12,-22.29
14,Cc1cc(N2CCC(CO)(CC3CCCCO3)CC2)nc2ccccc12 (stereo not given),-15.69
15,CCC(c1nc(C(C)C)nn1-c1ccccn1)n1cccn1 (stereo not given),8.011
16,OC1CCCN(Cc2ccc(F)c3cccnc23)C1 (stereo not given),11.38
17,Cc1nc(CN2CC[C@H](OCC3CC3)[C@@H]2Cc2cccnc2)cs1.O=C(O)C(F)(F)F.O=C(O)C(F)(F)F,110.4
18,COc1cccc(SCCCn2cnc3c(N)ncnc32)c1,97.7
19,COc1ccc(CNC(=O)N2CCOCC2C2CC2)c(C)c1 (stereo not given),-4.702
20,O=C(Nc1cn[nH]c1)c1ccc(O)nc1,-8.814
21,Cc1nc(CN2C[C@@H]3CN(C(=O)c4ccoc4C)C[C@@H]3C2=O)cs1,-24.28
22,CC(CC(=O)O)CC(=O)Nc1sc2c(c1C(N)=O)CCc1ccccc1-2 (stereo not given),127.8
23,CC(=O)NCCNC(=O)Nc1ccc(C)cc1OCc1ccccc1,-17.41
24,Cc1nn(C)c2nc(NCCOCCO)sc12,-15.08
25,COC(=O)CCC(=O)N1CCc2nc(C(=O)N(C)C)sc2CC1,-18.4
